# Measured values taken from PubChem BioAssay (NCATS).
# Inconclusive results are not listed. A call without a number means that no potency is given here. A number with no mark means an inactive call. Active and inactive are the calls of the source. Unless noted, the call rests on the fitted dose curve; in most records, active means well fitted curve in the direction sought with a large enough effect in the repeat runs; inconclusive means weak or mixed curves; inactive means no such curve, though single readings can be large; an effect the other way counts as inactive or inconclusive.
# Tests used:
# [1] = biological target: Cytochrome P450 2D6 (Homo sapiens) (UniProt P10635); assay: Cytochrome P450 family 2 subfamily D member 6 (CYP2D6) small molecule antagonists: luciferase biochemical (cell-free) qHTS assay (AID 1645840); further: nearly all actives have a fitted effect of over 55% in size; further: potency means the concentration at half of the fitted maximal effect
# Cytochrome P450 2D6 (Homo sapiens), sequence (P10635 whole entry, looked up): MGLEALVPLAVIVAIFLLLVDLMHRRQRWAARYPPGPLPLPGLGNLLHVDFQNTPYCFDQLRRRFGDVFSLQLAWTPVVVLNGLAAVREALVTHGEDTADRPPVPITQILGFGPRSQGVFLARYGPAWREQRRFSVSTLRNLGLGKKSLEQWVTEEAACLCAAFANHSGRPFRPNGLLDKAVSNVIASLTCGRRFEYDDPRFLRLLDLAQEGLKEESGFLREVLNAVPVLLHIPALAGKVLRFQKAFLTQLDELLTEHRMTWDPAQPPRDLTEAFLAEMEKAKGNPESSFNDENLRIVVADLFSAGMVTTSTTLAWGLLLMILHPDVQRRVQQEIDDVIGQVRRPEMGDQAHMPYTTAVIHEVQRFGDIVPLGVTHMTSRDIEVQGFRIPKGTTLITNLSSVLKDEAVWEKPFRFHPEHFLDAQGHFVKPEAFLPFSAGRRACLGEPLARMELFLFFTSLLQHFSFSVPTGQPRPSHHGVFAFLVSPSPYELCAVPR
# Procedure, shortened: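 P450-Glo CYP2D6 system: proluciferin substrate converted by enzyme to luciferin, read by luminescence proportional to activity. Enzyme-substrate mix with compound 10 min at room temperature, then NADPH regeneration 1 h before detection reagent.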
# [2] = biological target: Cytochrome P450 2C9 (Homo sapiens) (UniProt P11712); assay: Cytochrome P450 family 2 subfamily C member 9 (CYP2C9) small molecule antagonists: luciferase biochemical (cell-free) qHTS assay (AID 1645842); further: nearly all actives have a fitted effect of over 55% in size; further: potency means the concentration at half of the fitted maximal effect
# Cytochrome P450 2C9 (Homo sapiens), sequence (P11712 whole entry, looked up): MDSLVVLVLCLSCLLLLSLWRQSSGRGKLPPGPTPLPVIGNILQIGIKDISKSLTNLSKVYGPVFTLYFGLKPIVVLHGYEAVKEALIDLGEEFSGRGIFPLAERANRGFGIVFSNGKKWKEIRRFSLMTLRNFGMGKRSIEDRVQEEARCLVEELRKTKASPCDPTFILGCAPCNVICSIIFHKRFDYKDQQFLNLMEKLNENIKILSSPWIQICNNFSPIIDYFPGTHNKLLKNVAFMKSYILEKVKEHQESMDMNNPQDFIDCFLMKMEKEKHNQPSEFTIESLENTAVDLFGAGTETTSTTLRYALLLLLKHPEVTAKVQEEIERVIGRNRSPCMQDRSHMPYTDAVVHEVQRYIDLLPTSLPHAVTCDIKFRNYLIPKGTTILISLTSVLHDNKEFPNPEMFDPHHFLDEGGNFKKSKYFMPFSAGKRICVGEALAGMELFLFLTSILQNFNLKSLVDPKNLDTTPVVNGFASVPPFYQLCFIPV
# Procedure, shortened: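 P450-Glo CYP2C9 system: proluciferin substrate with enzyme in mix containing 0.4% BSA, 10 min at room temperature, then NADPH regeneration solution added and incubated 1 h at 37C. Detection reagent stopped reaction; luminescence read after 20 min as RLU.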
# [3] = Primary qHTS for inhibitors of nuclear receptor binding SET domain protein 2 (NSD2) in an isogenic RCH-ACV NSD2 p.E1099K mutant (9B) (AID 1645876; active means well fitted curve in the direction sought with a large enough effect; an effect the other way counts as inactive or inconclusive; further: nearly all actives have a fitted effect of over 70% in size)
Compound,Potency [1],Potency [2],Potency [3]
c1ccc2ccccc2c1,inactive,inactive,–
CN(C)CCOc1ccc(/C(=C(/CCCl)c2ccccc2)c2ccccc2)cc1,–,–,inactive
Nc1nccs1,inactive,inactive,–
CC[C@H]1OC(=O)C[C@@H](O)[C@H](C)[C@@H](O[C@@H]2O[C@H](C)[C@@H](O[C@H]3C[C@@](C)(O)[C@@H](O)[C@H](C)O3)[C@H](N(C)C)[C@H]2O)[C@@H](CC=O)C[C@@H](C)C(=O)/C=C/C(C)=C/[C@@H]1CO[C@@H]1O[C@H](C)[C@@H](O)[C@@H](OC)[C@H]1OC,inactive,inactive,–
Cc1cc(-c2ccc(N=Nc3c(S(=O)(=O)O)cc4cc(S(=O)(=O)O)cc(N)c4c3O)c(C)c2)ccc1N=Nc1c(S(=O)(=O)O)cc2cc(S(=O)(=O)O)cc(N)c2c1O,–,15.1 µM (active),–
FCOC(C(F)(F)F)C(F)(F)F,inactive,inactive,–
C[C@H](O)CN(C)C,inactive,inactive,–
C[C@H](NCCc1ccc(O)cc1)[C@H](O)c1ccc(O)cc1,–,inactive,–
C/C=C/C=C/C(=O)O,inactive,inactive,–
CC(C)=CCC/C(C)=C/CC/C(C)=C/CC/C(C)=C/CC1=C(C)C(=O)c2ccccc2C1=O,–,8.49 µM (active),–
CCOC(=O)C1=C(COCCN)NC(C)=C(C(=O)OC)C1c1ccccc1Cl (stereo unspecified),16.9 µM (active),2.68 µM (active),–
N[C@@H](Cc1cc(I)c(Oc2ccc(O)c(I)c2)c(I)c1)C(=O)O,–,–,inactive
Cc1c(C)c2c(c(C)c1OC(=O)CCC(=O)O)CC[C@@](C)(CCC[C@H](C)CCC[C@H](C)CCCC(C)C)O2,–,21.3 µM (active),–
COC(=O)c1ccccc1O,inactive,inactive,–
CC(CCc1ccc(O)cc1)NCC(O)c1ccc(O)cc1 (stereo unspecified),6.74 µM (active),inactive,–
O=C(O)c1cc(N=Nc2ccc(O)c(C(=O)O)c2)ccc1O,–,10.7 µM (active),–
O=S(=O)(O)CCCS(=O)(=O)O,inactive,inactive,–
COC(=O)C(CN)c1c[nH]c2ccc(OC)cc12 (stereo unspecified),–,inactive,–
Cn1c(O)c(N=NC(N)=S)c2ccccc21,–,9.52 µM (active),–

Compound,Potency [1],Potency [2],Potency [3]
C[C@H](CCCC(C)(C)O)[C@H]1CC[C@H]2[C@@H]3CC=C4C[C@@H](O)CC[C@]4(C)[C@H]3CC[C@]12C,inactive,inactive,–
CCCCCCOC(=O)c1cccnc1,10.7 µM (active),15.1 µM (active),–
CCCCC(=O)O[C@H]1CC[C@H]2[C@@H]3CCc4cc(O)ccc4[C@H]3CC[C@]12C,inactive,19 µM (active),–
CN1c2c(nc(N)[nH]c2=O)NCC1CNc1ccc(C(=O)NC(CCC(=O)O)C(=O)O)cc1 (stereo unspecified),inactive,inactive,–
CC1(O)CCC(C(C)(C)O)CC1 (stereo unspecified),inactive,inactive,–
CCN(CC)C(=O)c1cccnc1,inactive,inactive,–
CCOC(C)OCC,inactive,inactive,–
NC(=O)OCC(O)COc1ccc(Cl)cc1 (stereo unspecified),inactive,inactive,–
O=C1CCC(=O)N1CO,inactive,inactive,–
COC(=O)[C@@H](N)CS,inactive,9.52 µM (active),–
O=C(OC1C[C@@H]2CC3C[C@H](C1)N2CC3=O)c1c[nH]c2ccccc12 (stereo partly specified),6.74 µM (active),16.9 µM (active),–
FC(F)OC(Cl)C(F)(F)F (stereo unspecified),inactive,inactive,–
CO/N=C(\C(=O)N[C@@H]1C(=O)N2C(C(=O)O)=C(C[N+]3(C)CCCC3)CS[C@H]12)c1csc(N)n1,inactive,inactive,–
OCCOCCOCCO,inactive,inactive,–
CCOC(=O)[C@@H](N)CS,–,10.7 µM (active),–
c1ccc(-n2cnnn2)cc1,inactive,inactive,–
O=C(CO)[C@@H](O)[C@H](O)[C@@H](O)C(=O)O,inactive,inactive,–
C=CCCCCCCCCC(=O)OC,inactive,inactive,–
CCC(O)c1ccccc1 (stereo unspecified),inactive,inactive,–
